# Inconclusive results are not listed. Calls of active or inactive are those of the source. Rule for the calls: active = hit-call score of the fitted dose curve at least 0.9, where 1 is the maximum; inconclusive = response in the unintended direction; inactive = score below 0.9.
# Test system: not listed separately
# Assay: TOX21_p53_BLA_p2_viability: Viability Assessment in the Tox21 HCT-116 p53 Agonism Beta-lactamase Assay, Phase 2 (AID 2283591);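 note: compound exposure lasted 16 h at 37 °C; actives lower the ATP signal meaning cytotoxicity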
# Summary of the method: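 HCT-116 p53-bla cells (4000/well) rested 5 h at 37C, then received compounds in DMSO (217-fold dilution) for 16 h at 37C, 5% CO2. After the CCF4 read, CellTiter-Glo was added; ATP luminescence was read after 30 min at room temperature.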
SMILES,outcome,AC50
ClC(Cl)(Cl)Cl,inactive,
[O]=[Cd],inactive,
ClC(Br)Br,inactive,
O=NN1CCN(N=O)CC1,inactive,
CCCCN=C=O,inactive,
F/C(COc1ccc2c(c1)[nH]c1ccccc12)=C1/CN2CCC1CC2,inactive,
CCOP(=S)(OCC)Oc1cnc2ccccc2n1,inactive,
O=C(Nc1ccccc1)N(Cc1ccc(Cl)cc1)C1CCCC1,inactive,
CCCCCCCCCCCCCCCCCCn1cc[n+](C)c1,inactive,
C=CC1CC=CCC1 (stereo not given),inactive,
O=C(O)C(Cl)Br (stereo not given),inactive,
[H+].[H+].[Hg+2].[O-]B([O-])[O-].[c-]1ccccc1,,7.89 µM (active)
O=C(O)CC(Cl)C(=O)O (stereo not given),inactive,
CCNC1(c2cccs2)CCCCC1=O (stereo not given),inactive,
NC1(c2ccccc2)CCCCC1,inactive,
C[C@@H](CO)NC(=O)[C@@H]1C=C2c3cccc4[nH]cc(c34)C[C@H]2N(C)C1,inactive,
NCC(O)c1cccc(O)c1 (stereo not given),inactive,
CC[N+](C)(CC)CCOC(=O)C(O)(c1ccccc1)c1ccccc1,inactive,
COc1cc(N)c(Cl)cc1C(=O)NC1CN2CCC1CC2 (stereo not given),inactive,
CN1C(=O)NC(=O)C(C)(C2=CCCCC2)C1=O (stereo not given),inactive,

SMILES,outcome,AC50
NC(=O)CS(=O)C(c1ccccc1)c1ccccc1 (stereo not given),inactive,
CC(C)CCON=O,inactive,
C[C@@H]1CN(C2CCC(C#N)(c3ccc(F)cc3)CC2)CC[C@]1(C(=O)O)c1ccccc1 (stereo not given in full),inactive,
CC[C@H](OC(C)=O)C(C[C@H](C)NC)(c1ccccc1)c1ccccc1,inactive,
O=NN1CCNCC1,inactive,
OCCSCSCCO,inactive,
C(CCOCC1CO1)COCC1CO1 (stereo not given),inactive,
O=C(N/N=C/c1ccc([N+](=O)[O-])o1)c1cc([N+](=O)[O-])cc([N+](=O)[O-])c1O,inactive,
O=[N+]([O-])C(Br)Br,inactive,
O=C/C=C/c1ccco1,inactive,
COc1ccc2c(c1OC)CN1CCc3cc4c(cc3C1C2)OCO4 (stereo not given),inactive,
O=C(N[C@@H]1N=C(c2ccccc2F)c2cccc3c2N(CC3)C1=O)c1cc2ccccc2[nH]1,inactive,
O=C(NC(=O)c1ccccc1Cl)Nc1ccc(OC(F)(F)F)cc1,inactive,
C[C@@H]1CC[C@H]2[C@@H](C)C(=O)O[C@@H]3O[C@@]4(C)CC[C@@H]1[C@]32OO4,inactive,
CC(C)(C)NCC(O)c1ccccc1Cl (stereo not given),inactive,
COC(=O)[C@]12CCC(C)(C)C[C@H]1[C@H]1C(=O)C=C3[C@@]4(C)C=C(C#N)C(=O)C(C)(C)[C@@H]4CC[C@@]3(C)[C@]1(C)CC2,,1.83 µM (active)
C[C@]12CCC(=O)C[C@@H]1CC[C@@H]1[C@@H]2CC[C@@]2(C)[C@H]1CC[C@]2(C)O,inactive,
Clc1ccc(CSC(Cn2ccnc2)c2ccc(Cl)cc2Cl)cc1 (stereo not given),inactive,
N#CC(C#N)=Cc1cc(O)c(O)c(O)c1,inactive,
CCCCCCCCCCCCCC[P+](CCCCCC)(CCCCCC)CCCCCC (tested in a mixture with another compound),,11.7 µM (active)

# Molecular target: Cellular tumor antigen p53 (Homo sapiens) (UniProt P04637)
# Sequence (P04637 whole entry, looked up): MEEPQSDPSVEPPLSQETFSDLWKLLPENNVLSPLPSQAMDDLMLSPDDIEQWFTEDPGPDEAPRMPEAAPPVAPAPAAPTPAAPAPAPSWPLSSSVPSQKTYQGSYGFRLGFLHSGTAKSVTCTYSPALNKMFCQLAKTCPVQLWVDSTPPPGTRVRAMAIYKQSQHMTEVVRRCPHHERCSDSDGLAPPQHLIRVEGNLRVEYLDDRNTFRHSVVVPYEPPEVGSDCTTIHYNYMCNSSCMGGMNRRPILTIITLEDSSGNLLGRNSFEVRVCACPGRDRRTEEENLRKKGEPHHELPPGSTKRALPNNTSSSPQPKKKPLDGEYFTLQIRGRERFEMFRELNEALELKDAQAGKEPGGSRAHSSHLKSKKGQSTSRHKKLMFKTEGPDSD
# Assay: TOX21_p53_BLA_p2_ratio: Tox21 HCT-116 p53 Agonism Beta-lactamase Assay, Ratio, Phase 2 (AID 2283592)
# Summary of the method: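 Gain-of-signal p53 agonism was scored from the beta-lactamase FRET ratio (460/530 nm, 405 nm excitation) in HCT116 cells treated 16 h at 37C, 5% CO2, with DMSO serving as negative control and baseline.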
SMILES,outcome,AC50
ClC(Cl)(Cl)Cl,inactive,
[O]=[Cd],inactive,
ClC(Br)Br,inactive,
O=NN1CCN(N=O)CC1,inactive,
CCCCN=C=O,inactive,
F/C(COc1ccc2c(c1)[nH]c1ccccc12)=C1/CN2CCC1CC2,inactive,
CCOP(=S)(OCC)Oc1cnc2ccccc2n1,inactive,
O=C(Nc1ccccc1)N(Cc1ccc(Cl)cc1)C1CCCC1,inactive,
CCCCCCCCCCCCCCCCCCn1cc[n+](C)c1,,8.42 µM (active)
C=CC1CC=CCC1 (stereo not given),inactive,
O=C(O)C(Cl)Br (stereo not given),inactive,
[H+].[H+].[Hg+2].[O-]B([O-])[O-].[c-]1ccccc1,,1.73 µM (active)
O=C(O)CC(Cl)C(=O)O (stereo not given),,57.3 µM (active)
CCNC1(c2cccs2)CCCCC1=O (stereo not given),inactive,
NC1(c2ccccc2)CCCCC1,inactive,
C[C@@H](CO)NC(=O)[C@@H]1C=C2c3cccc4[nH]cc(c34)C[C@H]2N(C)C1,inactive,
NCC(O)c1cccc(O)c1 (stereo not given),inactive,
CC[N+](C)(CC)CCOC(=O)C(O)(c1ccccc1)c1ccccc1,inactive,
COc1cc(N)c(Cl)cc1C(=O)NC1CN2CCC1CC2 (stereo not given),inactive,
CN1C(=O)NC(=O)C(C)(C2=CCCCC2)C1=O (stereo not given),inactive,

SMILES,outcome,AC50
NC(=O)CS(=O)C(c1ccccc1)c1ccccc1 (stereo not given),inactive,
CC(C)CCON=O,inactive,
C[C@@H]1CN(C2CCC(C#N)(c3ccc(F)cc3)CC2)CC[C@]1(C(=O)O)c1ccccc1 (stereo not given in full),inactive,
CC[C@H](OC(C)=O)C(C[C@H](C)NC)(c1ccccc1)c1ccccc1,inactive,
O=NN1CCNCC1,inactive,
OCCSCSCCO,inactive,
C(CCOCC1CO1)COCC1CO1 (stereo not given),inactive,
O=C(N/N=C/c1ccc([N+](=O)[O-])o1)c1cc([N+](=O)[O-])cc([N+](=O)[O-])c1O,inactive,
O=[N+]([O-])C(Br)Br,inactive,
O=C/C=C/c1ccco1,inactive,
COc1ccc2c(c1OC)CN1CCc3cc4c(cc3C1C2)OCO4 (stereo not given),inactive,
O=C(N[C@@H]1N=C(c2ccccc2F)c2cccc3c2N(CC3)C1=O)c1cc2ccccc2[nH]1,inactive,
O=C(NC(=O)c1ccccc1Cl)Nc1ccc(OC(F)(F)F)cc1,inactive,
C[C@@H]1CC[C@H]2[C@@H](C)C(=O)O[C@@H]3O[C@@]4(C)CC[C@@H]1[C@]32OO4,inactive,
CC(C)(C)NCC(O)c1ccccc1Cl (stereo not given),inactive,
COC(=O)[C@]12CCC(C)(C)C[C@H]1[C@H]1C(=O)C=C3[C@@]4(C)C=C(C#N)C(=O)C(C)(C)[C@@H]4CC[C@@]3(C)[C@]1(C)CC2,,29.2 µM (active)
C[C@]12CCC(=O)C[C@@H]1CC[C@@H]1[C@@H]2CC[C@@]2(C)[C@H]1CC[C@]2(C)O,inactive,
Clc1ccc(CSC(Cn2ccnc2)c2ccc(Cl)cc2Cl)cc1 (stereo not given),,17.7 µM (active)
N#CC(C#N)=Cc1cc(O)c(O)c(O)c1,inactive,
CCCCCCCCCCCCCC[P+](CCCCCC)(CCCCCC)CCCCCC (tested in a mixture with another compound),,21.4 µM (active)
